# Experimental data: PubChem BioAssay AID1159580 (chemical genetic matrix, 2015)
# Screen size: about 5,500 compounds; about 2,000 (36%) were called active. Another 18% or so got no clear call; they are omitted. The list shows a part of the results. Unmarked numbers belong to inactive results. No stated cut-off is given here; in the data, active means normalized growth mostly below about 0.91 (no sharp cut-off); inconclusive means no clear call, values can overlap the other calls; inactive means mostly above about 0.92.
# Test: chemical genetic growth profiling, strain panel (AID 1159580);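 further: tested at 20 µM; growth read once vehicle control cultures reached saturation at 30 °C; 1 = growth at the plate median or of vehicle wells; lower values mean less growth of the strain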
# Settings: growth OD
smiles,measurement,setting,value
C#C[C@]1(O)CCC2C3CCc4cc(O)ccc4C3CC[C@@]21C (stereo partly drawn),normalized growth,"S. cerevisiae deletion strains, locus YJR043C, strain POL32, active compounds read low",0.927
same,normalized growth,"S. cerevisiae deletion strains, locus YJR066W, strain TOR1, active compounds read low",0.81 (active)
same,normalized growth,"S. cerevisiae deletion strains, locus YKL009W, strain mrt4, active compounds read low",0.827 (active)
same,normalized growth,"S. cerevisiae deletion strains, locus YKL068W, active compounds read low",1.03
same,normalized growth,"S. cerevisiae deletion strains, locus YKL085W, strain MDH1 (second series), active compounds read low",1.01
same,normalized growth,"S. cerevisiae deletion strains, locus YKL085W, strain MDH1, active compounds read low",1.01
same,normalized growth,"S. cerevisiae deletion strains, locus YKL160W, strain elf1, active compounds read low",0.996
same,normalized growth,"S. cerevisiae deletion strains, locus YKR001C, strain vps1, active compounds read low",0.959
same,normalized growth,"S. cerevisiae deletion strains, locus YKR026C, strain gcn3, active compounds read low",1.05
same,normalized growth,"S. cerevisiae deletion strains, locus YKR091W, strain srl3, active compounds read low",1.02
same,normalized growth,"S. cerevisiae deletion strains, locus YLL001W, strain dnm1, active compounds read low",1.05
same,normalized growth,"S. cerevisiae deletion strains, locus YLL026W, active compounds read low",1.01
same,normalized growth,"S. cerevisiae deletion strains, locus YLL041C, strain sdh2, active compounds read low",1.03
same,normalized growth,"S. cerevisiae deletion strains, locus YLR027C, strain aat2, active compounds read low",0.938
same,normalized growth,"S. cerevisiae deletion strains, locus YLR039C, strain RIC1, active compounds read low",0.766
same,normalized growth,"S. cerevisiae deletion strains, locus YLR058C, strain SHM2, active compounds read low",0.995
same,normalized growth,"S. cerevisiae deletion strains, locus YLR102C, strain apc9, active compounds read low",1.03
same,normalized growth,"S. cerevisiae deletion strains, locus YLR113W, strain HOG1, active compounds read low",1.05
same,normalized growth,"S. cerevisiae deletion strains, locus YLR221C, strain rsa3, active compounds read low",0.965
same,normalized growth,"S. cerevisiae deletion strains, locus YLR258W, strain gsy2, active compounds read low",0.982
same,normalized growth,"S. cerevisiae deletion strains, locus YLR262C, strain YPT6 (second series), active compounds read low",0.735 (active)
same,normalized growth,"S. cerevisiae deletion strains, locus YLR262C, strain YPT6, active compounds read low",0.683
same,normalized growth,"S. cerevisiae deletion strains, locus YLR268W, strain sec22, active compounds read low",0.91
same,normalized growth,"S. cerevisiae deletion strains, locus YLR320W, strain mms22, active compounds read low",0.898
same,normalized growth,"S. cerevisiae deletion strains, locus YLR330W, strain CHS5, active compounds read low",1.01
same,normalized growth,"S. cerevisiae deletion strains, locus YLR342W, strain FKS1 (second series), active compounds read low",0.724 (active)
same,normalized growth,"S. cerevisiae deletion strains, locus YLR342W, strain FKS1, active compounds read low",0.983
same,normalized growth,"S. cerevisiae deletion strains, locus YLR357W, strain rsc2, active compounds read low",1.1
same,normalized growth,"S. cerevisiae deletion strains, locus YLR370C, strain arc18, active compounds read low",1.03
same,normalized growth,"S. cerevisiae deletion strains, locus YLR371W, strain rom2, active compounds read low",1.03
same,normalized growth,"S. cerevisiae deletion strains, locus YLR384C, strain iki3, active compounds read low",1.04
same,normalized growth,"S. cerevisiae deletion strains, locus YLR418C, strain cdc73, active compounds read low",0.791 (active)
same,normalized growth,"S. cerevisiae deletion strains, locus YML016C, strain PPZ1, active compounds read low",1.03
same,normalized growth,"S. cerevisiae deletion strains, locus YML032C, strain rad52, active compounds read low",0.913
same,normalized growth,"S. cerevisiae deletion strains, locus YML120C, strain ndi1, active compounds read low",0.985
same,normalized growth,"S. cerevisiae deletion strains, locus YML124C, strain tub3, active compounds read low",1.03
same,normalized growth,"S. cerevisiae deletion strains, locus YMR058W, strain fet3, active compounds read low",0.947
same,normalized growth,"S. cerevisiae deletion strains, locus YMR078C, strain ctf18, active compounds read low",1.02
same,normalized growth,"S. cerevisiae deletion strains, locus YMR125W, strain sto1, active compounds read low",1.13 [resistant] (active)
same,normalized growth,"S. cerevisiae deletion strains, locus YMR129W, active compounds read low",1.02
same,normalized growth,"S. cerevisiae deletion strains, locus YMR205C, strain PFK2, active compounds read low",0.995
same,normalized growth,"S. cerevisiae deletion strains, locus YMR223W, strain ubp8, active compounds read low",0.948
same,normalized growth,"S. cerevisiae deletion strains, locus YMR231W, strain pep5, active compounds read low",1.02
same,normalized growth,"S. cerevisiae deletion strains, locus YMR307W, strain GAS1, active compounds read low",0.681
same,normalized growth,"S. cerevisiae deletion strains, locus YNL067W, strain RPL9B, active compounds read low",0.9
same,normalized growth,"S. cerevisiae deletion strains, locus YNL071W, strain lat1, active compounds read low",0.97
same,normalized growth,"S. cerevisiae deletion strains, locus YNL183C, strain NPR1, active compounds read low",0.91
same,normalized growth,"S. cerevisiae deletion strains, locus YNL209W, strain ssb2, active compounds read low",1.02
same,normalized growth,"S. cerevisiae deletion strains, locus YNL233W, strain BNI4, active compounds read low",0.928
same,normalized growth,"S. cerevisiae deletion strains, locus YNL248C, strain rpa49, active compounds read low",0.955
same,normalized growth,"S. cerevisiae deletion strains, locus YNL250W, strain rad50, active compounds read low",0.989
same,normalized growth,"S. cerevisiae deletion strains, locus YNL271C, strain bni1, active compounds read low",0.968
same,normalized growth,"S. cerevisiae deletion strains, locus YNL298W, strain CLA4, active compounds read low",0.909
same,normalized growth,"S. cerevisiae deletion strains, locus YNL307C, strain MCK1, active compounds read low",0.813 (active)
same,normalized growth,"S. cerevisiae deletion strains, locus YNL322C, strain KRE1 (second series), active compounds read low",1.03
same,normalized growth,"S. cerevisiae deletion strains, locus YNL322C, strain KRE1, active compounds read low",1.01
same,normalized growth,"S. cerevisiae deletion strains, locus YNR049C, strain mso1, active compounds read low",1.04
same,normalized growth,"S. cerevisiae deletion strains, locus YNR052C, strain pop2, active compounds read low",0.965
same,normalized growth,"S. cerevisiae deletion strains, locus YOL006C, strain TOP1, active compounds read low",0.726
same,normalized growth,"S. cerevisiae deletion strains, locus YOL012C, strain htz1",2.07
same,normalized growth,"S. cerevisiae deletion strains, locus YOL147C, strain pex11, active compounds read low",1.02
same,normalized growth,"S. cerevisiae deletion strains, locus YOR001W, strain rrp6, active compounds read low",0.939
same,normalized growth,"S. cerevisiae deletion strains, locus YOR061W, strain CKA2, active compounds read low",1.01
same,normalized growth,"S. cerevisiae deletion strains, locus YOR069W, strain VPS5, active compounds read low",1.02
same,normalized growth,"S. cerevisiae deletion strains, locus YOR070C, strain gyp1, active compounds read low",0.987
same,normalized growth,"S. cerevisiae deletion strains, locus YOR080W, strain dia2, active compounds read low",1.01
same,normalized growth,"S. cerevisiae deletion strains, locus YOR083W, strain WHI5, active compounds read low",0.974
same,normalized growth,"S. cerevisiae deletion strains, locus YOR106W, strain vam3, active compounds read low",0.938
same,normalized growth,"S. cerevisiae deletion strains, locus YOR136W, strain idh2, active compounds read low",1.01
same,normalized growth,"S. cerevisiae deletion strains, locus YOR144C, strain elg1, active compounds read low",0.998
same,normalized growth,"S. cerevisiae deletion strains, locus YOR184W, strain ser1, active compounds read low",0.624 (active)
same,normalized growth,"S. cerevisiae deletion strains, locus YOR231W, strain MKK1, active compounds read low",0.95
same,normalized growth,"S. cerevisiae deletion strains, locus YOR265W, strain rbl2, active compounds read low",1.03
same,normalized growth,"S. cerevisiae deletion strains, locus YOR270C, strain vph1, active compounds read low",0.905
same,normalized growth,"S. cerevisiae deletion strains, locus YOR290C, strain snf2, active compounds read low",0.908
same,normalized growth,"S. cerevisiae deletion strains, locus YOR316C, strain cot1, active compounds read low",1.04
same,normalized growth,"S. cerevisiae deletion strains, locus YPL051W, strain arl3, active compounds read low",0.91 (active)
same,normalized growth,"S. cerevisiae deletion strains, locus YPL078C, strain atp4, active compounds read low",0.915
same,normalized growth,"S. cerevisiae deletion strains, locus YPL106C, strain sse1, active compounds read low",1.14
same,normalized growth,"S. cerevisiae deletion strains, locus YPL240C, strain hsp82, active compounds read low",1.02
same,normalized growth,"S. cerevisiae deletion strains, locus YPL241C, strain CIN2, active compounds read low",1.03
same,normalized growth,"S. cerevisiae deletion strains, locus YPL256C, strain CLN2, active compounds read low",1.03
same,normalized growth,"S. cerevisiae deletion strains, locus YPR119W, strain clb2, active compounds read low",1.04
same,normalized growth,"S. cerevisiae deletion strains, locus YPR141C, strain kar3, active compounds read low",1.04
same,normalized growth,"S. cerevisiae deletion strains, locus YPR163C, strain tif3, active compounds read low",0.934
same,normalized growth,"S. cerevisiae deletion strains, locus YPR167C, strain met16, active compounds read low",1.01
same,normalized growth,"S. cerevisiae deletion strains, strain wtn01, active compounds read low",0.906
same,normalized growth,"S. cerevisiae strains, strain wild type, active compounds read low",0.999
